Measured values published in the OligoGym collection.

These sequences were tested against SELO (assay: pooled miR-30 sensor sort-seq; sequence = guide strand). Conditions: shRNA.
Note: reference of the scale not given here.

In order of falling sensor-assay potency score (higher = more potent):
1. TTTCTCTGCACGCTGTCGCTGG  -0.303
2. TTGAGCTGCAGCTCCCAGCGCT  -0.647
3. TCGCTGCATAGAAACTCCCGGA  -0.819
4. AACACGTCGCGCACCACCGTGG  -0.914
5. TGTTTGTGAAGTCGGCACCGGT  -1.02
6. TTTGGGATTACCATCATAGAAC  -1.22
7. TTGCCGCTGAAGAACAGCGCGG  -1.34

What follows are sequences tested against SEMA3B in the same assay as above. Conditions: shRNA.

In order of rising sensor-assay potency score (higher = more potent):
1. ATGCTGTACACGCACACCGCAG  -1.8
2. AACTGGATGACATCGTCTGGGA  -0.898
3. TCTCCGGAGCACAACGTGCTGG  -0.802
4. TTGCATGCTGGTGACAGCGGCC  -0.767
5. TTGGTGGAACTGAAGGTGCCAA  -0.717
6. TTGTGTTCCAGCAGCGCGGGAC  -0.691
7. TTCAGGAACGTCGTCCACTTGT  -0.531
8. TACCTTGACAAACTTGGGCTCA  -0.131
9. TAGATTTTGTCGTCGTCTGGGT  0.074
10. TTGGAAGAAATTTGCATGCTGG  0.12
11. TCACACTCCAGAAAGGCGCTGC  0.144
12. TACTTTAGTACAGTCGGCCTGC  0.558

These sequences were tested against SEMA5A in the same assay as above. Conditions: shRNA.

In order of falling sensor-assay potency score (higher = more potent):
1. TTTCGATTCTCTGTCTTCCCAC  0.0611
2. TATCGTTCTTGCACACCCGGGC  -0.125
3. TTAGAGTCAAACACACACGGCC  -0.151
4. TTCTTCGCTCTGAACTCCCGTA  -0.152
5. TAGAACAGTACCGCATTTCGAT  -0.368
6. TTGCAGTATCTTTCCTCGCGGT  -0.492
7. TTATGAAATATTATGGACCTAT  -0.515
8. TTGAAGACGCACACAGCTGAGG  -0.713
9. ATTAGAGTCAAACACACACGGC  -0.728
10. ATCTCTTCCAGCAAACAGCTGC  -0.82
11. ATATCGTTCTTGCACACCCGGG  -1.15
12. TCTTCCAGCAAACAGCTGCTTG  -1.24

The sequences below were run against SEMA6D in the same assay as above. Conditions: shRNA.

In order of falling sensor-assay potency score (higher = more potent):
1. TTGATTTGTATTATGTCTGTAA  0.267
2. TTTAGGAGAATCAATATTCTGT  -0.109
3. TTGGGTGGTAGCTCTTTCCGAC  -0.271
4. TACTTTTTCAATGTCATCCATG  -0.449
5. TTTTTTTTGACATTTGTGCAAG  -0.63
6. TTTCTTTCCTTGAAGCTCCATG  -0.704
7. TTTTACATGATCCATAACGCTC  -0.732
8. TATTCTAAGGTACTCAACCTGT  -0.752
9. TAATAGACTGCAGAACATCAAA  -1.03
